# Assay outcomes (PubChem)
# This is a sample that favours compounds with a hit; in the whole collection about 3.5% have one here.
# Pf apPOL block: Pf-apPOL inhibitors, biochemical, fluorescence. AID 1794808, 2022. inhibition, % at 10 µM. 0.25% of 210,000 active. Recombinant Pf-apPOL, molecular beacon fluorescence, 1.5 h
# mHTT CaM bind: mutant huntingtin-calmodulin interaction inhibitors – biochemical, AlphaScreen, primary screen; P42858; AlphaScreen His-mHTT/GST-CaM binding, luminescence; inhibition, % at 15 µM; 3.6% of 190,000 active; AID 1671202, 2021;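 also: 0% = both proteins with DMSO and 100% = one protein alone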
# Starred values were filed as active, the others as inactive; i = inactive; / = no result given. Rule as the data show it: active = inhibition above about 50%; inactive = the rest.
SMILES,Pf apPOL block,mHTT CaM bind
CC(=O)N1CCc2sc(C(=O)NCc3cccc(Cl)c3)cc2C1,-4,5
O=C(c1cc(-c2ccc(F)cc2)n[nH]1)N1CCN(c2ccc(-c3ccccn3)nn2)CC1,1,100*
N#CCC(N)=Nc1sc2c(c1C#N)CCCC2,6,67*
OC1(c2cccc(F)c2)CCCCC1,0,/
Cc1ccc(NCc2ccc(Cl)nc2)c(NCc2ccc(Cl)nc2)c1,-4,54*
CCOc1ccccc1CN1C(=O)CCC1(C)C(=O)NCCc1ccc(OC)c(OC)c1 (configuration not stated),0,6
O=C(/C=C/c1ccco1)Nc1c2c(nn1-c1ccc([N+](=O)[O-])cc1)CSC2,-4,98*
CC(C)C(=O)NC(c1cccs1)c1cc(Cl)c2cccnc2c1O (configuration not stated),16,18
Cc1ccc(-c2n[nH]c3c2CN(C(=O)Cc2cccnc2)CC3)cc1,-11,9
COc1ccc(C(=O)N2CCC3(C2)NCc2ccccc2NC3=NC2CCCC2)cc1 (configuration not stated),-4,23
COCC1CCN(C(=O)c2cccnc2N2CCNC(c3ccccc3)C2)CC1 (configuration not stated),4,-1
COc1ccc(NCc2ccccc2[N+](=O)[O-])cc1OC,4,64*
Cc1ccc(-c2nccn3cc(C(=O)NC4CC4)nc23)cc1,-1,0
COc1ccccc1N1CCN(CC(O)COc2ccc(Cl)cc2C)CC1 (configuration not stated),21,75*
Cc1ccc(S(=O)(=O)N2CCC(=O)N([C@H](COCc3cccc(Cl)c3)C(C)C)CC2)cc1,-3,-3
CC1CCCC1OCC(O)CN1CCCCC1 (configuration not stated),-11,-8
CC(C)C(=O)N1CCCC(c2ccnc(Nc3ccccc3)n2)C1 (configuration not stated),-4,34
CC1=CC(=O)C(C(C)C)=C/C1=N\OC(=O)c1ccc(C)cc1,-6,i
CCC(=O)N1CCCC(c2ccnc(-c3ccc(F)cc3)n2)C1 (configuration not stated),-18,76*
CCOC(=O)N1CCN(C(=O)Cn2cnc(-c3ccc(OC)cc3)cc2=O)CC1,-1,-5
O=C(Nc1ccc(Br)cn1)c1cccc(Cl)c1Cl,5,-2
Cn1nc(C(=O)NCc2ccc(F)cc2)c2c1CCN(C(=O)C1CCC1)C2,-8,28
COC(=O)c1ccccc1NC(=O)C=NO,-5,/
O=C(c1ccccc1Cl)N1CCc2c(nc3cc(-c4ccccc4)[nH]n3c2=O)C1,-2,46
O=C1C(Nc2cccc(I)c2)=C(N2CCCCC2)C(=O)c2ccccc21,24,92*
SMILES,Pf apPOL block,mHTT CaM bind
COc1ccc(C(F)(F)F)cc1NC(=O)C1CCCN(c2ccc(-c3ccco3)nn2)C1 (configuration not stated),-4,77*
Cc1cc(C)nc(Nc2nc(C(=O)NCCc3c[nH]c4ccccc34)cs2)n1,-6,86*
Cc1ccccc1NC(=O)N1CCCN(c2ncccc2-c2nc(C(C)C)no2)CC1,-10,-4
O=C(NCCCN1CCCC1)C1CCN(S(=O)(=O)N2CCC3(CC2)OCCO3)CC1,-12,-1
Cc1c(Cl)cccc1S(=O)(=O)NCCC1CCN(C(=O)c2ccccc2)CC1,0,53*
O=C(c1ccc(F)c(F)c1)N1CCN(c2cc(-c3ccccc3)[nH]n2)CC1,-2,8
Cc1ccc(Oc2ccc([N+](=O)[O-])cc2)cc1C,-8,/
CC(C)n1cnnc1C1CCCN(C(=O)c2n[nH]c3ccccc23)C1 (configuration not stated),3,2
CCC(NC(=O)c1cc(C)oc1C)c1ccccc1 (configuration not stated),-3,4
O=[N+]([O-])c1cccc(-c2csc(=Nc3ccccc3)n2-c2ccccc2)c1,-10,/
CCN(C)C(=O)C1CN(C(=O)c2ccc(Cl)cc2)CC1c1ccccc1 (configuration not stated),1,28
O=C(CSc1n[nH]c(-c2ccccc2)n1)Nc1ccccc1[N+](=O)[O-],-1,12
CN(C)CCNC(=O)c1ccc(Br)o1,-3,-1
CC(C)(C)N=C1Nc2ccccc2CNC12CCN(C(=O)Cc1ccsc1)C2 (configuration not stated),7,62*
COc1ccccc1-c1nc2ccc(C)cn2c1NC(=O)C1CCCC1,2,14
COc1ccc(C2/C=C\CN(C(=O)c3ccc(C)cc3)[C@@H](Cc3ccccc3)C(=O)N2Cc2ccc(F)cc2)cc1 (some centres not stated),-4,16
COC1CCCc2oc(-c3ccsc3)c(C#CCO)c21 (configuration not stated),8,52*
Cc1cc2[nH]c(C(=O)Nc3cccc(Cl)c3C)c(CN3CCOCC3)c2s1,15,36
COc1ccc(CN2C(=O)CCC2(C)C(=O)NC2CCCCCCC2)c(OC)c1 (configuration not stated),-10,0
COc1cc(/C=C2/SC(c3ccc(C)cc3)=NC2=O)cc(OC)c1O,5,42
CC(C)c1nnc(C2CCN(C(=O)c3cnc4ccccc4n3)CC2)o1,-7,100*
O=C(c1ccccc1)N1CCN(c2[nH]ncc2-c2ccccc2)CC1,-4,77*
COc1ccc(Cl)cc1CN1CCN(c2ccc(N3C(=O)CCCC3=O)cc2[N+](=O)[O-])CC1,-24,73*
CN(CC#CC(C)(C)O)Cc1ccccc1,-3,-4
O=C(Cc1cccs1)Nc1cccn2ncnc12,6,1
SMILES,Pf apPOL block,mHTT CaM bind
Cc1cc(O)c2c(c1)OC(=Cc1ccccc1)C2=O,-15,53*
CCC(CO)N=Cc1c(O)n(-c2c(Cl)cccc2Cl)c2ccccc12 (configuration not stated),-1,83*
CCN1CCN(C(=O)c2nc(C)n(-c3ccccc3)n2)CC1,-8,-2
CC(=O)C1=C(C)NC(SCC(=O)c2ccc([N+](=O)[O-])cc2)=C(C#N)C1c1cccc(C)c1 (configuration not stated),1,64*
CCOC(=O)N1CCC(NC(=O)c2coc(NC(=O)c3cccs3)n2)CC1,1,-6
CCOC(=O)c1noc(C)c1C(C)=NNc1ccccc1Cl,6,/
Cc1cc(C)c(O)c(N=Cc2cccc([N+](=O)[O-])c2O)c1,-1,26
O=C(Cn1nnc2ccccc21)c1ccc([N+](=O)[O-])cc1,2,5
O=C1CC(c2ccccc2)CC2=C1C(c1ccc(Br)cc1)Nc1ccccc1N2 (configuration not stated),0,79*
Cn1cc(S(=O)(=O)Nc2cccc(Cl)c2)c2cccnc21,10,-5
CCS(=O)(=O)CCSc1nc(C)cc(C)n1,51*,17
Cc1nc(C)c(C(=O)OCc2cc(-c3ccc4c(c3)OCCO4)on2)s1,-2,-13
Cc1noc(-c2nn(C)c3c2CN(C(=O)c2ccc(C)c(F)c2)CC3)n1,2,-8
COc1ccccc1NC(=O)c1cccc(N2CCNC(c3ccccc3)C2)n1 (configuration not stated),-9,72*
O=C1CSC(c2cn(-c3ccccc3)nc2-c2ccc(Cl)cc2)N1Cc1ccco1 (configuration not stated),-6,90*
COc1ccc(CCNC(=O)c2ccc3[nH]c4c(c3c2)CN(C(C)=O)CC4)cc1OC,-8,46
